Screening results as filed in PubChem.
Hits are enriched below; roughly 8% of the tested compounds scored in any of these assays.
HT1080 IDH1KD tx – qHTS for induction of synthetic lethality in tumor cells producing 2HG: qHTS for the HT-1080-IDH1KD cell line; HT-1080 IDH1 knockdown viability, ATP luminescence, 48 h; Potency, µM (series often up to 46.1 µM), for the others: at the highest dose activity, negative = toxicity, actives largely listed as cytotoxic; 360,000 tested, 2% active;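 further: 0% = DMSO wells and -100% = cell-free medium wells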
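In this qHTS, HT-1080 cells depleted of IDH1 are exposed for 48 h at 37 °C to compound titrations. Toxicity is scored from CellTiter-Glo luminescence, with DMSO as full viability and medium alone as none.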
KB-V1 cytotox – qHTS assay for MDR1-selective chemotherapeutics: Primary screen using the drug-selected MDR subline cells KB-V1; Potency, µM (doses to about 46.1 µM), actives largely listed as cytotoxic; KB-V1 MDR cells viability, CellTiter-Glo, 72 h; 400,000 tested, 3.4% active; AID 1347076, 2019; further: on the % scale 0 is the no-effect control and ±100 the full control effect; nearly all actives have a fitted effect of over 60% in size
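Cells of the MDR subline KB-V1 are plated, dosed with compound at multiple concentrations, and incubated 72 h at 37 degrees C; CellTiter-Glo is then added and luminescence read after 10 min.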
KB-3-1 tox – qHTS assay for MDR1-selective chemotherapeutics: Primary screen using the parental adenocarcinoma cell KB-3-1; KB-3-1 viability, CellTiter-Glo ATP luminescence, 72 h; Potency, µM (highest dose often 46.1 µM), most hits filed as cytotoxic; 400,000 tested, 1.4% active; further: on the % scale 0 is the no-effect control and ±100 the full control effect; nearly all actives have a fitted effect of over 60% in size
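Here the drug-naive KB-3-1 line serves as comparator for MDR sub-line selectivity; cells received compound titrations, 72 h at 37 °C, then CellTiter-Glo readout.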
MCF10A rereplic – A quantitative high throughput screen for small molecules that induce DNA re-replication in MCF 10a normal breast cells | MCF 10A DNA re-replication, Hoechst nuclear intensity, 48 h | Potency, µM (highest dose often 46.1 µM), without a hit: at the highest dose activity, positive = re-replication, most hits filed as activators | 350,000 tested, 2.9% active; further: % of control where 0% means no effect; nearly all actives have a fitted effect of over 50% in size
SW480 rerep – A quantitative high throughput screen for small molecules that induce DNA re-replication in SW480 colon adenocarcinoma cells | 340,000 tested, 1.8% active | Potency, µM (titrated, usually from 46.1 µM), for the others: at the highest dose re-replication activation, most hits filed as activators | SW480 DNA re-replication, Hoechst DNA content imaging, 48 h; further: % of control where 0% means no effect; nearly all actives have a fitted effect of over 55% in size
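Quantitative HTS format with DMSO vehicle controls; 48 hr drug incubation at 37 C, then 40 min Hoechst staining and scanning imager measurement at 405 nm excitation.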
HT1080NT lethal – qHTS for induction of synthetic lethality in tumor cells producing 2HG: qHTS for the HT-1080-NT fibrosarcoma cell line | 360,000 tested, 1.6% active | Potency, µM (highest dose often 46.1 µM), for the others: at the top dose activity, negative = less viability, actives largely listed as cytotoxic | HT-1080-NT fibrosarcoma viability, CellTiter-Glo ATP luminescence, 48 h;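 further: NT is the 2HG producing partner of a matched IDH1 knockdown line; 0% = DMSO-treated cells and -100% = media-only wells without cells; nearly all actives have a fitted effect of over 55% in size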
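Viability by CellTiter-Glo luminescence after 48 h compound exposure at 37C of HT-1080-NT cells (750/well, RPMI, 5% FBS). % activity scaled between DMSO wells and medium-only wells, then curve-fitted and categorized by curve class.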
* hit, by the source's call; i = inactive; ? = inconclusive; . = no result given. The call rests on the fitted dose curve; in most records, active means well fitted curve in the direction sought with a large enough effect; inconclusive means small, poorly fitted or top-dose-only effect, or another doubt; inactive means no such curve, though single readings can be large; an effect the other way counts as inactive or inconclusive. Potency means the concentration at half of the fitted maximal effect.

SMILES	HT1080 IDH1KD tx	KB-V1 cytotox	KB-3-1 tox	MCF10A rereplic	SW480 rerep	HT1080NT lethal
CN(C)c1ccc(/C=C2\NC(=O)NC2=O)cc1	.	?	i	.	.	.
O=C(Nc1cccc(-c2csc(Nc3ccc(Cl)cc3)n2)c1)c1cccc(C(F)(F)F)c1	?	i	?	4.1µM*	-2%	?
CC(C)(C)N=C1NN=C(c2cc3ccccc3o2)CS1	5%	?	i	?	12µM*	-11%
COC(=O)CNC(=O)COC(=O)/C=C/c1ccccc1[N+](=O)[O-]	-16%	i	i	5.8µM*	-41%	-9%
COc1ccc(Cl)cc1S(=O)(=O)N1CCN(C(=O)c2n[nH]c(=O)c3ccccc23)CC1	?	i	?	?	?	?
Cn1cnc(S(=O)(=O)N2CCN(C(c3ccc(F)cc3)c3ccc(F)cc3)CC2)c1	-14%	i	i	-1%	-6%	?
CCNC(=S)NCc1ccc(OC)c(OC)c1	17%	i	i	-1%	-6%	10%
Cc1c(C)c2ccc(OCC(=O)N(C)C3CCS(=O)(=O)C3)c(C)c2oc1=O (stereo not given)	-17%	i	i	-6%	0%	-1%
O=C(NCCc1ccccc1)c1c2c(nc3ccccc13)C(=O)N(C1CCCCC1)C2	.	i	i	.	.	.
CCc1ccc2[nH]c3nc(N/N=C/c4cccc(O)c4)nnc3c2c1	9.2µM*	i	?	?	15%	?
N#C/C(=C(/O)c1cc2ccccc2o1)c1nc2ccccc2s1	6%	?	21µM*	8.2µM*	?	0%
CC1=CC(=O)N(c2cccc3c(N4C(=O)C=C(C)C4=O)cccc23)C1=O	26µM*	i	?	?	13µM*	1%
COc1ccccc1C(=O)Nc1ccc2c(c1)nc(CCNC(=O)c1ccccc1)n2C	4.1µM*	?	?	6.5µM*	13µM*	4.1µM*
CS(=O)(=O)N1CCC(N2CCN(Cc3ccccc3)C(=O)C2=O)CC1	.	i	i	.	.	.
O=C(COc1ccc(-n2ccnc2)cc1)Nc1cccc(Cl)c1	-21%	5.8µM*	?	0%	5%	0%
CCOc1cccc(-c2nn3c(-c4ccco4)nnc3s2)c1	12%	9.2µM*	?	9%	-2%	9%
O=C1C=CC(=O)C(CNc2ccc(C(=O)OCc3ccccc3)cc2)=C1	10µM*	21µM*	21µM*	?	?	16µM*
CC(=O)Oc1ccc(-c2csnn2)cc1	6%	i	i	9%	0%	9%
CCn1cc([N+](=O)[O-])c(C(=O)N2N=C(c3ccc4ccccc4c3)CC2c2ccccc2O)n1 (stereo not given)	21µM*	i	?	?	23%	23µM*
CCc1ccc(C2CC(=O)c3c([nH]c(C(=O)OC4CCC(C)CC4)c3C)C2)cc1 (stereo not given)	.	i	i	.	.	.
O=S1(=O)c2ccccc2N(Cc2ccc(Cl)cc2F)c2ccccc21	.	i	i	.	.	.
Clc1cccc(N2CCN(c3nc4ccccc4n4cnnc34)CC2)c1	.	i	i	.	.	.
CC(=O)Nc1ccc(NC(=O)/C=C/c2ccc3c(c2)OCO3)cc1	-19%	i	i	?	0%	?
O=C(c1ccc(CS(=O)c2cccc(Cl)c2)o1)N1CCCCCC1 (stereo not given)	10%	23µM*	i	-5%	-15%	10%
